Where “and” joins values, the source holds several entries; their conditions need not be identical. Equal values may be shown once. About 2,000 (36%) of roughly 5,500 compounds were called active. Another 18% or so got no clear call; they are omitted. Cut-off read from the data, not from the text of the source: active = normalized growth mostly below about 0.91 (no sharp cut-off); inconclusive = no clear call, values can overlap the other calls; inactive = mostly above about 0.92. This is one part of the list.
Assay: chemical genetic growth profiling, strain panel (AID 1159580);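 note: tested at 20 µM; growth read once vehicle control cultures reached saturation at 30 °C; 1 = growth at the plate median or of vehicle wells; lower values mean less growth of the strain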
Details: S. cerevisiae deletion strains, growth OD

Measured: normalized growth

COc1ccc(CCC(=O)c2c(O)cc(O[C@@H]3O[C@H](CO)C(O)[C@H](O)C3O[C@@H]3O[C@@H](C)[C@H](O)[C@@H](O)[C@H]3O)cc2O)cc1O (some centres not stated)
inactive: locus YAL013W, strain DEP1, stronger effect = lower value 1 | locus YAL021C, strain ccr4, stronger effect = lower value 0.994 | locus YAL026C, strain drs2, stronger effect = lower value 1.04 | locus YAL030W, strain snc1, stronger effect = lower value 1.01 | locus YBL061C, strain skt5, stronger effect = lower value 1.02 | locus YBR009C, strain hhf1, stronger effect = lower value 1.02 | locus YBR021W, strain FUR4, stronger effect = lower value 0.997 | locus YBR023C, strain chs3, stronger effect = lower value 1.02 | locus YBR171W, strain sec66, stronger effect = lower value 1.04 | locus YBR229C, strain ROT2, stronger effect = lower value 0.998 | locus YBR231C, strain swc5, stronger effect = lower value 1.03 | locus YBR279W, strain paf1, stronger effect = lower value 1.02 | locus YCL011C, strain gbp2, stronger effect = lower value 1.02 | locus YCL016C, strain dcc1, stronger effect = lower value 1.01 | locus YCL029C, strain bik1, stronger effect = lower value 0.972 | locus YCL061C, strain MRC1, stronger effect = lower value 1.02 | locus YCL069W, strain vba3, stronger effect = lower value 1.02 | locus YCR088W, strain abp1, stronger effect = lower value 1.02 | locus YDL005C, strain med2, stronger effect = lower value 1.03 | locus YDL035C, strain GPR1, stronger effect = lower value 0.999 | locus YDL040C, strain nat1, stronger effect = lower value 0.998 | locus YDL074C, strain BRE1, stronger effect = lower value 0.966 | locus YDL101C, strain DUN1, stronger effect = lower value 0.995 | locus YDL134C, strain PPH21, stronger effect = lower value 0.997 | locus YDL185W, strain tfp1, stronger effect = lower value 0.955 | locus YDL192W, strain arf1, stronger effect = lower value 0.976 | locus YDR001C, strain nth1, stronger effect = lower value 1.01 | locus YDR069C, strain doa4, stronger effect = lower value 1.04 | locus YDR101C, strain arx1, stronger effect = lower value 0.987 | locus YDR137W, strain rgp1, stronger effect = lower value 1.04 | locus YDR150W, strain NUM1, stronger effect = lower value 1.01 | locus YDR159W, strain sac3, stronger effect = lower value 1.1 | locus YDR162C, strain NBP2, stronger effect = lower value 0.99 | locus YDR195W, strain ref2 0.986 | locus YDR297W, strain sur2, stronger effect = lower value 1.02 | locus YDR318W, strain mcm21, stronger effect = lower value 0.978 | locus YDR334W, strain swr1, stronger effect = lower value 1.03 | locus YDR335W, strain msn5, stronger effect = lower value 1.01 | locus YDR388W, stronger effect = lower value 0.995 | locus YDR392W, strain spt3, stronger effect = lower value 1.02 | locus YDR502C, strain sam2, stronger effect = lower value 1 | locus YEL003W, strain gim4, stronger effect = lower value 1.02 | locus YEL037C, strain rad23, stronger effect = lower value 1.01 | locus YEL061C, strain CIN8 (second series), stronger effect = lower value 1.01 | locus YEL061C, strain CIN8, stronger effect = lower value 0.999 | locus YER015W, strain faa2, stronger effect = lower value 1.01 | locus YER016W, strain bim1, stronger effect = lower value 1.03 | locus YER110C, stronger effect = lower value 0.983 | locus YER111C, strain swi4, stronger effect = lower value 1.01 | locus YER155C, strain BEM2 (second series), stronger effect = lower value 1.03 | locus YER155C, strain BEM2, stronger effect = lower value 0.992 | locus YER167W, strain BCK2, stronger effect = lower value 0.994 | locus YFR010W, strain ubp6, stronger effect = lower value 1.02 | locus YGL078C, strain dbp3, stronger effect = lower value 0.994 | locus YGL086W, strain mad1, stronger effect = lower value 0.999 | locus YGL167C, strain pmr1, stronger effect = lower value 1.03 | locus YGL173C, strain kem1, stronger effect = lower value 1.03 | locus YGL227W, strain vid30, stronger effect = lower value 1.02 | locus YGL240W, strain doc1, stronger effect = lower value 1.05 | locus YGL248W, strain PDE1, stronger effect = lower value 1 | locus YGL253W, strain hxk2, stronger effect = lower value 1.02 | locus YGR078C, strain PAC10, stronger effect = lower value 1.01 | locus YGR135W, strain pre9, stronger effect = lower value 1 | locus YGR229C, strain SMI1, stronger effect = lower value 1.01 | locus YGR252W, strain gcn5, stronger effect = lower value 1.07 | locus YHR013C, strain ard1, stronger effect = lower value 1 | locus YHR027C, strain rpn1, stronger effect = lower value 1.02 | locus YHR030C, strain SLT2, stronger effect = lower value 1 and 0.973 | locus YHR079C, strain IRE1 (second series), stronger effect = lower value 0.98 | locus YHR079C, strain IRE1, stronger effect = lower value 0.961 | locus YHR094C, strain hxt1, stronger effect = lower value 0.966 | locus YHR129C, strain ARP1, stronger effect = lower value 0.998 | locus YHR142W, strain chs7, stronger effect = lower value 1.01 | locus YHR200W, strain rpn10, stronger effect = lower value 0.975 | locus YIL066C, strain RNR3, stronger effect = lower value 0.994 | locus YIL073C, strain SPO22, stronger effect = lower value 0.941 | locus YIL125W, strain kgd1, stronger effect = lower value 0.981 | locus YIR030C, strain dcg1, stronger effect = lower value 0.988 | locus YJL092W, strain hpr5, stronger effect = lower value 1.01 | locus YJL095W, strain BCK1 (second series), stronger effect = lower value 1.01 | locus YJL095W, strain BCK1, stronger effect = lower value 0.969 and 0.981 | locus YJL115W, strain asf1, stronger effect = lower value 1.02 | locus YJL129C, strain trk1, stronger effect = lower value 1.03 | locus YJL134W, strain LCB3, stronger effect = lower value 0.999 | locus YJL154C, strain vps35, stronger effect = lower value 1.01 | locus YJL164C, strain tpk1, stronger effect = lower value 0.995 | locus YJL166W, strain qcr8, stronger effect = lower value 1.02 | locus YJL168C, strain set2, stronger effect = lower value 0.978 | locus YJL187C, strain SWE1 (second series), stronger effect = lower value 0.984 | locus YJL187C, strain SWE1, stronger effect = lower value 1.04 | locus YJR043C, strain POL32, stronger effect = lower value 0.963 | locus YJR066W, strain TOR1, stronger effect = lower value 0.896
